From the supplement of paper PMC8728848
Many of the other results were omitted from the sample, so the strongest signals are more common in it than they were.

Key:
Assay in all cases: glycan array binding signal (z-score within array); higher = stronger binding
Conditions in all cases: glycan notation: IUPAC condensed, linker removed
[1] = molecular target: GlcNAc(a1-4)Gal(b1-4)GlcNAc(b1-3)Gal(b1-4)GlcNAc
Outline: (§1)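 Glycan array binding is given as a within-array Z-score, which can be read as non-binding when negative. The arrays, 3228 of them, came from the Consortium for Functional Glycomics database and were retained only where the protein sequence was available. Z-scores were averaged across arrays of the same protein sequence at different concentrations or buffers and across linkers.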

[2] = molecular target: GlcNAc(b1-2)[GlcNAc(b1-4)]Man(a1-3)[GlcNAc(b1-4)][GlcNAc(b1-2)[GlcNAc(b1-6)]Man(a1-6)]Man(b1-4)GlcNAc(b1-4)[Fuc(a1-6)]GlcNAc
Outline: as §1

GlcNAc(b1-3)Fuc = molecular target: GlcNAc(b1-3)Fuc
Outline: as §1

GlcNAc(b1-3)Gal(b1-4)Glc = molecular target: GlcNAc(b1-3)Gal(b1-4)Glc
Outline: as §1

[3] = molecular target: GlcNAc(b1-3)Gal(b1-4)GlcNAc(b1-3)Gal(b1-4)GlcNAc(b1-2)Man(a1-3)[GlcNAc(b1-3)Gal(b1-4)GlcNAc(b1-3)Gal(b1-4)GlcNAc(b1-2)Man(a1-6)]Man(b1-4)GlcNAc(b1-4)GlcNAc
Outline: as §1

[4] = molecular target: GlcNAc(b1-3)Gal(b1-4)GlcNAc(b1-3)Gal(b1-4)GlcNAc(b1-3)Gal(b1-4)GlcNAc(b1-3)Gal(b1-4)GlcNAc(b1-2)Man(a1-3)[GlcNAc(b1-3)Gal(b1-4)GlcNAc(b1-3)Gal(b1-4)GlcNAc(b1-3)Gal(b1-4)GlcNAc(b1-3)Gal(b1-4)GlcNAc(b1-2)Man(a1-6)]Man(b1-4)GlcNAc(b1-4)[Fuc(a1-6)]GlcNAc
Outline: as §1

[5] = molecular target: GlcNAc(b1-3)Gal(b1-4)GlcNAc(b1-3)Gal(b1-4)GlcNAc(b1-3)Gal(b1-4)GlcNAc(b1-3)Gal(b1-4)GlcNAc(b1-2)[GlcNAc(b1-3)Gal(b1-4)GlcNAc(b1-3)Gal(b1-4)GlcNAc(b1-3)Gal(b1-4)GlcNAc(b1-3)Gal(b1-4)GlcNAc(b1-6)]Man(a1-6)[GlcNAc(b1-3)Gal(b1-4)GlcNAc(b1-3)Gal(b1-4)GlcNAc(b1-3)Gal(b1-4)GlcNAc(b1-3)Gal(b1-4)GlcNAc(b1-2)Man(a1-3)]Man(b1-4)GlcNAc(b1-4)[Fuc(a1-6)]GlcNAc
Outline: as §1

[6] = molecular target: GlcNAc(b1-3)Gal(b1-4)GlcNAc(b1-3)[GlcNAc(b1-3)Gal(b1-4)GlcNAc(b1-3)]GalNAc
Outline: as §1

Kdn(a2-3)Gal(b1-4)GlcNAc = molecular target: Kdn(a2-3)Gal(b1-4)GlcNAc
Outline: as §1

[7] = molecular target: Man(a1-2)Man(a1-2)Man(a1-3)Man
Outline: as §1

[8] = molecular target: Neu5Ac(a2-3)Gal(b1-3)GlcNAc(b1-3)Gal(b1-4)GlcNAc
Outline: as §1

[9] = molecular target: Neu5Ac(a2-3)Gal(b1-3)GlcNAc(b1-3)GalNAc
Outline: as §1

[10] = molecular target: Neu5Ac(a2-6)Gal(b1-4)GlcNAc(b1-2)Man
Outline: as §1

[11] = molecular target: Neu5Ac(a2-6)Gal(b1-4)GlcNAc(b1-3)Gal(b1-4)GlcNAc
Outline: as §1

[12] = molecular target: Neu5Ac(a2-8)Neu5Ac(a2-3)[Gal(b1-3)GalNAc(b1-4)]Gal(b1-4)Glc
Outline: as §1

[13] = molecular target: Neu5Gc(b2-6)Gal(b1-4)GlcNAc
Outline: as §1

Fuc(a1-2)Gal(b1-3)GlcNAc = molecular target: Fuc(a1-2)Gal(b1-3)GlcNAc
Outline: as §1

[14] = molecular target: Fuc(a1-2)Gal(b1-4)[Fuc(a1-3)]GlcNAc(b1-3)Gal(b1-4)[Fuc(a1-3)]GlcNAc
Outline: as §1

[15] = molecular target: Fuc(a1-3)[Gal(b1-4)]GlcNAc(b1-3)Gal(b1-3)[Fuc(a1-4)]GlcNAc
Outline: as §1

[16] = molecular target: Fuc(a1-3)[Gal3S(b1-4)]Glc6S
Outline: as §1

Gal(b1-3)GalNAc = molecular target: Gal(b1-3)GalNAc
Outline: as §1

[17] = molecular target: Gal(b1-4)GlcNAc(b1-2)Man(a1-3)[Gal(b1-4)GlcNAc(b1-2)Man(a1-6)]Man(b1-4)GlcNAc(b1-4)GlcNAc
Outline: as §1

[18] = molecular target: Gal(b1-4)GlcNAc(b1-3)Gal(b1-4)[Fuc(a1-3)]GlcNAc(b1-3)Gal(b1-4)[Fuc(a1-3)]GlcNAc
Outline: as §1

[19] = molecular target: Gal(b1-4)GlcNAc(b1-3)[GlcNAc(b1-6)]Gal(b1-4)GlcNAc
Outline: as §1

[20] = molecular target: Gal(b1-4)GlcNAc(b1-6)[Gal(b1-3)]GalNAc
Outline: as §1

[21] = molecular target: Gal3S(b1-4)[Fuc(a1-3)]Glc
Outline: as §1

Gal4S6S(b1-4)GlcNAc = molecular target: Gal4S6S(b1-4)GlcNAc
Outline: as §1

Glc(a1-6)Glc(a1-6)Glc = molecular target: Glc(a1-6)Glc(a1-6)Glc
Outline: as §1

GlcA(b1-6)Gal = molecular target: GlcA(b1-6)Gal
Outline: as §1

[22] = molecular target: Man(a1-2)Man(a1-3)[Man(a1-2)Man(a1-6)]Man(a1-6)[Man(a1-2)Man(a1-2)Man(a1-3)]Man
Outline: as §1

[23] = molecular target: Man(a1-2)Man(a1-6)[Man(a1-3)]Man(a1-6)[Man(a1-2)Man(a1-2)Man(a1-3)]Man(b1-4)GlcNAc(b1-4)GlcNAc
Outline: as §1

Man(a1-3)[Man(a1-6)]Man = molecular target: Man(a1-3)[Man(a1-6)]Man
Outline: as §1

[24] = molecular target: Neu5Ac(a2-3)Gal(b1-3)GalNAc(b1-4)[Neu5Ac(a2-3)]Gal(b1-4)Glc
Outline: as §1

[25] = molecular target: Neu5Ac(a2-3)Gal(b1-4)GlcNAc(b1-3)Gal(b1-3)GlcNAc
Outline: as §1

[26] = molecular target: Neu5Ac(a2-3)Gal(b1-4)[Fuc(a1-3)]GlcNAc(b1-3)Gal
Outline: as §1

[27] = molecular target: Neu5Ac(a2-3)[GalNAc(b1-4)]Gal(b1-4)Glc
Outline: as §1

[28] = molecular target: Neu5Ac(a2-6)Gal(b1-4)GlcNAc(b1-2)Man(a1-3)[GlcNAc(b1-2)Man(a1-6)]Man(b1-4)GlcNAc(b1-4)GlcNAc
Outline: as §1

[29] = molecular target: Neu5Ac(a2-6)GalNAc(b1-4)GlcNAc
Outline: as §1

| Binder | glycan array binding signal (z-score) [1] | glycan array binding signal (z-score) [2] | glycan array binding signal (z-score) (GlcNAc(b1-3)Fuc) | glycan array binding signal (z-score) (GlcNAc(b1-3)Gal(b1-4)Glc) | glycan array binding signal (z-score) [3] | glycan array binding signal (z-score) [4] | glycan array binding signal (z-score) [5] | glycan array binding signal (z-score) [6] | glycan array binding signal (z-score) (Kdn(a2-3)Gal(b1-4)GlcNAc) | glycan array binding signal (z-score) [7] | glycan array binding signal (z-score) [8] | glycan array binding signal (z-score) [9] | glycan array binding signal (z-score) [10] | glycan array binding signal (z-score) [11] | glycan array binding signal (z-score) [12] | glycan array binding signal (z-score) [13] | glycan array binding signal (z-score) (Fuc(a1-2)Gal(b1-3)GlcNAc) | glycan array binding signal (z-score) [14] | glycan array binding signal (z-score) [15] | glycan array binding signal (z-score) [16] | glycan array binding signal (z-score) (Gal(b1-3)GalNAc) | glycan array binding signal (z-score) [17] | glycan array binding signal (z-score) [18] | glycan array binding signal (z-score) [19] | glycan array binding signal (z-score) [20] | glycan array binding signal (z-score) [21] | glycan array binding signal (z-score) (Gal4S6S(b1-4)GlcNAc) | glycan array binding signal (z-score) (Glc(a1-6)Glc(a1-6)Glc) | glycan array binding signal (z-score) (GlcA(b1-6)Gal) | glycan array binding signal (z-score) [22] | glycan array binding signal (z-score) [23] | glycan array binding signal (z-score) (Man(a1-3)[Man(a1-6)]Man) | glycan array binding signal (z-score) [24] | glycan array binding signal (z-score) [25] | glycan array binding signal (z-score) [26] | glycan array binding signal (z-score) [27] | glycan array binding signal (z-score) [28] | glycan array binding signal (z-score) [29] |
| --- | --- | --- | --- | --- | --- | --- | --- | --- | --- | --- | --- | --- | --- | --- | --- | --- | --- | --- | --- | --- | --- | --- | --- | --- | --- | --- | --- | --- | --- | --- | --- | --- | --- | --- | --- | --- | --- | --- |
| Pa IMPa (Pseudomonas aeruginosa), Q9I5W4 (protein) MSLSTTAFPSLQGENMSRSPIPRHRALLAGFCLAGALSAQAATQEEILDAALVSGDSSQLTDSHLVALRLQQQVERIRQTRTQLLDGLYQNLSQAYDPGAASMWVLPANPDNTLPFLIGDKGRVLASLSLEAGGRGLAYGTNVLTQLSGTNAAHAPLLKRAVQWLVNGDPGAATAKDFKVSVVGVDKTAALNGLKSAGLQPADAACNALTDASCASTSKLLVLGNGASAASLSATVRARLQAGLPILFVHTNGWNQSSTGQQILAGLGLQEGPYGGNYWDKDRVPSSRTRTRSVELGGAYGQDPALVQQIVDGSWRTDYDWSKCTSYVGRTTCDDVPGLSDFSKRVDVLKGALDAYNQKAQNLFALPGTTSLRLWLLWADAVRQNIRYPMDKAADTARFQETFVADAIVGYVREAGAAQKELGSYAGQRQQSMPVSGSEETLTLTLPSAQGFTAIGRMAAPGKRLSIRIEDAGQASLAVGLNTQRIGSTRLWNTRQYDRPRFLKSPDIKLQANQSVALVSPYGGLLQLVYSGATPGQTVTVKVTGAASQPFLDIQPGEDSSQAIADFIQALDADKADWLEIRSGSVEVHAKVEKVRGSIDKDYGGDVQRFIRELNEVFIDDAYTLAGFAIPNQAKTPAIQQECAARGWDCDSETLHKLPGTQHINVDQYAQCGGGCSGNPYDQTWGLNPRGWGESHELGHNLQVNRLKVYGGRSGEISNQIFPLHKDWRVLREFGQNLDDTRVNYRNAYNLIVAGRAEADPLAGVYKRLWEDPGTYALNGERMAFYTQWVHYWADLKNDPLQGWDIWTLLYLHQRQVDKSDWDANKAALGYGTYAQRPGNSGDASSTDGNDNLLLGLSWLTQRDQRPTFALWGIRTSAAAQAQVAAYGFAEQPAFFYANNRTNEYSTVKLLDMSQGSPAWPFP | -0.321 | 1.41 | 1.37 | -0.08 | -0.305 | 7.78 | 0.125 | 17.5 | -0.467 | -0.474 | 0.474 | 0.273 | -0.409 | -0.371 | -0.007 | -0.305 |  |  |  |  |  |  |  |  |  |  |  |  |  |  |  |  |  |  |  |  |  |  |
| RfpB (Mycobacterium tuberculosum), O05594 (protein) MAAGLVTASMSLSTAVAHAGPSPNWDAVAQCESGGNWAANTGNGKYGGLQFKPATWAAFGGVGNPAAASREQQIAVANRVLAEQGLDAWPTCGAASGLPIALWSKPAQGIKHAGPSPNWDAVAQCESGGNWAANTGNGKYGGLQFKPATWAAFGGVGNPAAASREQQIAVANRVLAEQGLDAWPTCGA |  |  |  |  |  |  |  |  |  |  |  |  |  |  |  |  | 0.352 | -0.487 | -0.065 | 2.53 | -0.202 | -0.1 | 9.72 | 2.74 | -0.262 | -0.568 | 0.03 | -0.239 | -0.284 | -0.097 | -0.426 | 9.95 | 4.02 | -0.23 | -0.07 | -0.524 | -0.499 | -0.639 |
